According to PubChem BioAssay (NCI):
Compounds without any hit were thinned out: in the full panel of roughly 83,000, 20% have a hit.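 Step 1: grow cells in 96-well plates. Step 2: add test compound at a single concentration. Step 3: incubate 48 h. Step 4: record percent growth.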 Active and inactive are the calls of the source. How the source made its calls: active means growth percent below 10; inactive means the rest.

How the values were obtained:
Experiment in all cases: NCI-60 one-dose screen, 48 h (100 = growth as untreated, 0 = no growth, -100 = all killed)
Details in all cases: 10 µM
NCI-H23 lung = system: NCI-H23 lung
NCI-H226 lung = system: NCI-H226 lung
NCI-H322M lung = system: NCI-H322M lung
HOP-62 NSCLC = system: HOP-62 NSCLC
NCI-H460 lung = system: NCI-H460 lung
HOP-92 NSCLC = system: HOP-92 NSCLC
NCI-H522 lung = system: NCI-H522 lung
786-0 renal = system: 786-0 renal
COLO 205 colon = system: COLO 205 colon
A549/ATCC NSCLC = system: A549/ATCC NSCLC

Measured: growth

CCOC(=O)c1sc(NC(=O)c2cc(OC)c(OC)c(OC)c2)nc1C
inactive: NCI-H23 lung 93.3% | NCI-H226 lung 88.8% | NCI-H322M lung 161% | HOP-62 NSCLC 116% | NCI-H460 lung 108% | HOP-92 NSCLC 46.9% | NCI-H522 lung 67.4% | 786-0 renal 114% | COLO 205 colon 122%

Oc1ccccc1-c1nnc(Cn2c(Cc3cccc4ccccc34)nc3ccccc32)o1
inactive: NCI-H23 lung 90.8% | NCI-H226 lung 93.1% | NCI-H322M lung 84.4% | HOP-62 NSCLC 87.6% | NCI-H460 lung 108% | HOP-92 NSCLC 78.3% | NCI-H522 lung 92.2% | 786-0 renal 103% | COLO 205 colon 110%

O=C(NNC(=O)c1ccncc1)Nc1ccc([N+](=O)[O-])cc1
inactive: NCI-H23 lung 94.7% | NCI-H226 lung 115% | NCI-H322M lung 105% | HOP-62 NSCLC 97% | NCI-H460 lung 105% | HOP-92 NSCLC 103% | NCI-H522 lung 88.5% | 786-0 renal 107%

COC(=O)[C@]12CC[C@@H](C)[C@H](C)[C@@H]1C1=CC[C@@H]3[C@@]4(C)C/C(=N\O)[C@H](O)[C@@]5(C)COC(=C45)C[C@@]3(C)[C@]1(C)CC2
active: NCI-H23 lung -75.7% | NCI-H226 lung -76.7% | NCI-H322M lung -77.2% | HOP-62 NSCLC -96.7% | NCI-H460 lung -76.5% | HOP-92 NSCLC -79% | NCI-H522 lung -84.7% | 786-0 renal -81% | COLO 205 colon -91.9%

O=C1/C(=C/c2ccc(O)cc2)Oc2ccc(Cl)cc21
inactive: NCI-H23 lung 71.4% | NCI-H226 lung 68.8% | NCI-H322M lung 82.8% | HOP-62 NSCLC 85.6% | NCI-H460 lung 79.6% | HOP-92 NSCLC 67.1% | A549/ATCC NSCLC 79.7% | 786-0 renal 71.4% | COLO 205 colon 109%
active: NCI-H522 lung -65%

CCOC(=O)c1c(Cl)c2c(n1Cc1cccc(OC)c1)-c1oncc1CC2
active: NCI-H322M lung -7.41% | NCI-H522 lung 5.7%
inactive: NCI-H23 lung 50.5% | NCI-H226 lung 56.9% | HOP-62 NSCLC 37.5% | HOP-92 NSCLC 31% | A549/ATCC NSCLC 45% | 786-0 renal 33.7%

O=C(O)c1ccc(CNc2ccc(C(=O)CCl)cc2)cc1
active: NCI-H522 lung -41.9%
inactive: NCI-H23 lung 116% | NCI-H226 lung 97.2% | NCI-H322M lung 102% | HOP-62 NSCLC 98.5% | NCI-H460 lung 103% | HOP-92 NSCLC 77.4% | 786-0 renal 109% | COLO 205 colon 97.3%

Cc1ccc(C)c2c1sc1nc3n[nH]c(N)c3c(=N)n12
inactive: NCI-H23 lung 107% | NCI-H226 lung 105% | NCI-H322M lung 113% | HOP-62 NSCLC 104% | NCI-H460 lung 107% | HOP-92 NSCLC 97.2% | NCI-H522 lung 87.4% | 786-0 renal 111% | COLO 205 colon 112%

CCOC(=O)CSC(=S)SCC(=O)OCC
inactive: NCI-H23 lung 110% | NCI-H226 lung 106% | NCI-H322M lung 118% | HOP-62 NSCLC 105% | NCI-H460 lung 107% | HOP-92 NSCLC 108% | NCI-H522 lung 67.7% | A549/ATCC NSCLC 99% | 786-0 renal 103% | COLO 205 colon 127%

CCCCC(CC#N)(CCC)CCC
inactive: NCI-H23 lung 105% | NCI-H226 lung 109% | NCI-H322M lung 95.6% | HOP-62 NSCLC 116% | NCI-H460 lung 109% | HOP-92 NSCLC 99.7% | NCI-H522 lung 97.5% | 786-0 renal 95.5% | COLO 205 colon 106%

CC(=O)CS(C)(=O)=O
inactive: NCI-H23 lung 102% | NCI-H226 lung 101% | NCI-H322M lung 113% | HOP-62 NSCLC 106% | NCI-H460 lung 114% | HOP-92 NSCLC 98.5% | NCI-H522 lung 93.7% | 786-0 renal 106% | COLO 205 colon 106%

O=C(Nc1ccc(OCc2nnc(-c3ccccc3)o2)c(F)c1)Nc1ccc(Cl)c(Cl)c1
inactive: NCI-H23 lung 53% | NCI-H226 lung 72.3% | NCI-H322M lung 62.5% | HOP-62 NSCLC 76.6% | NCI-H460 lung 36.6% | HOP-92 NSCLC 55.5% | NCI-H522 lung 35% | 786-0 renal 82.1% | COLO 205 colon 58.9%

C=CCOc1ccc2c(c1)CC[C@@H]1[C@@H]2CC[C@]2(C)C(=O)/C(=N/O)C[C@@H]12
active: HOP-92 NSCLC -5.15%
inactive: NCI-H23 lung 60.1% | NCI-H226 lung 76.2% | NCI-H322M lung 50.9% | HOP-62 NSCLC 56.7% | NCI-H460 lung 64% | NCI-H522 lung 44.5% | 786-0 renal 47.3% | COLO 205 colon 40.8%

COCCOC(=O)NC(=O)Nc1ccc(/C(=N/O)c2ccc(Cl)cc2)cc1
active: NCI-H460 lung 7.81% | NCI-H522 lung -38.3% | COLO 205 colon -42.6%
inactive: NCI-H23 lung 29.2% | NCI-H226 lung 33.3% | NCI-H322M lung 30.5% | HOP-62 NSCLC 19.2% | HOP-92 NSCLC 44.6% | 786-0 renal 22.3%

CC(Oc1ccc(Cl)cc1)c1ccccc1 (stereo not drawn)
inactive: NCI-H23 lung 102% | NCI-H226 lung 93% | NCI-H322M lung 87.1% | HOP-62 NSCLC 98.3% | NCI-H460 lung 104% | HOP-92 NSCLC 95% | NCI-H522 lung 103% | 786-0 renal 98.5% | COLO 205 colon 105%

COc1cc(-c2nc3ccc(C)cc3[nH]2)ccc1OCc1nnc(-c2ccc(CC(C)C)cc2)o1
inactive: NCI-H23 lung 93.2% | NCI-H226 lung 86.9% | NCI-H322M lung 97.2% | HOP-62 NSCLC 90.6% | NCI-H460 lung 90.8% | HOP-92 NSCLC 79.4% | NCI-H522 lung 97.4% | 786-0 renal 90% | COLO 205 colon 103%

CCCC(C)c1ccc(OCCCCCCN2CCNCC2)cc1 (stereo not drawn)
inactive: NCI-H23 lung 61.6% | NCI-H226 lung 89.3% | NCI-H322M lung 58.3% | HOP-62 NSCLC 66.6% | HOP-92 NSCLC 25.1%
active: NCI-H460 lung 6.72% | NCI-H522 lung 3.3% | 786-0 renal -21.1% | COLO 205 colon -68.3%

COc1ccc(-c2oncc2-c2cc(OC)c3c(c2)OCO3)cc1
active: HOP-92 NSCLC -3.69% | NCI-H522 lung 3.28%
inactive: NCI-H23 lung 47.7% | NCI-H226 lung 77.5% | NCI-H322M lung 39% | HOP-62 NSCLC 33.2% | A549/ATCC NSCLC 27.7% | 786-0 renal 36.6% | COLO 205 colon 15%

COc1ccc(-c2[nH]ncc2/C=C/c2cc(C(F)(F)F)[nH]c(=O)n2)cc1
inactive: NCI-H23 lung 99.4% | NCI-H226 lung 96.9% | NCI-H322M lung 98.1% | HOP-62 NSCLC 96% | HOP-92 NSCLC 59.3% | NCI-H522 lung 75.7% | A549/ATCC NSCLC 104% | 786-0 renal 89.8% | COLO 205 colon 113%

C[C@]12CC[C@H]3[C@@H](CCC4=CC(=O)CC[C@@]43C)[C@@H]1CC[C@@H]2c1csc(N)n1
inactive: NCI-H23 lung 36.2% | NCI-H226 lung 60.1% | NCI-H322M lung 110% | HOP-62 NSCLC 70.2% | HOP-92 NSCLC 65.4% | NCI-H522 lung 63.1% | A549/ATCC NSCLC 60.7% | 786-0 renal 68.1%

CC(CNC(Cc1ccccc1)c1ccccc1)NC(Cc1ccccc1)c1ccccc1 (stereo not drawn)
active: HOP-92 NSCLC -0.172% | NCI-H522 lung 9.37% | COLO 205 colon 9.3%
inactive: NCI-H23 lung 30.3% | NCI-H226 lung 34.8% | NCI-H322M lung 77.7% | HOP-62 NSCLC 39.9% | A549/ATCC NSCLC 46.8% | 786-0 renal 50.2%

CCCCCCCCCCCCCCCCCBr
inactive: NCI-H23 lung 106% | NCI-H226 lung 94.9% | NCI-H322M lung 94.6% | HOP-62 NSCLC 104% | HOP-92 NSCLC 98.8% | NCI-H522 lung 98.4% | 786-0 renal 104% | COLO 205 colon 106%

COc1ccccc1NC1=C(N2CCCCC2)C(=O)c2ccccc2C1=O
inactive: NCI-H23 lung 98.7% | NCI-H226 lung 84.5% | NCI-H322M lung 80.9% | HOP-62 NSCLC 98.8% | HOP-92 NSCLC 57.9% | NCI-H522 lung 82.5% | A549/ATCC NSCLC 74.4% | 786-0 renal 87.5% | COLO 205 colon 92.3%

COc1ccc(-c2ccc(-c3ccc(C(=N)N)c(F)c3)s2)cc1
active: NCI-H23 lung -81.9% | NCI-H226 lung -41% | NCI-H322M lung -91.5% | HOP-62 NSCLC -75.7% | HOP-92 NSCLC -87.8% | NCI-H522 lung -76.5% | A549/ATCC NSCLC -81.9% | 786-0 renal -82.5% | COLO 205 colon -71.1%

COc1ccc(-n2nnc3c(sc4ccccc43)c2=O)cc1
inactive: NCI-H23 lung 68.5% | NCI-H226 lung 24.7% | NCI-H322M lung 37.7% | NCI-H522 lung 56.6% | A549/ATCC NSCLC 10.8% | 786-0 renal 21.4% | COLO 205 colon 80.7%
active: HOP-62 NSCLC -8.23% | HOP-92 NSCLC -4.08%

CCc1ccc(-c2nnc(COc3ccc(-c4nc5cc(Cl)c(Cl)cc5[nH]4)cc3OC)o2)cc1
inactive: NCI-H23 lung 67.8% | NCI-H226 lung 103% | NCI-H322M lung 83.6% | HOP-62 NSCLC 102% | HOP-92 NSCLC 72.2% | NCI-H522 lung 82.8% | A549/ATCC NSCLC 39.3% | 786-0 renal 77.1% | COLO 205 colon 57.1%

Cc1nc2scc(-c3ccc(Cl)cc3)n2c(=O)c1CCN1CCOCC1
inactive: NCI-H23 lung 101% | NCI-H226 lung 94.6% | NCI-H322M lung 89.7% | HOP-62 NSCLC 89% | HOP-92 NSCLC 81.6% | NCI-H522 lung 86.8% | A549/ATCC NSCLC 99.6% | 786-0 renal 98.8% | COLO 205 colon 99.9%

CNC(=O)c1cc(Oc2ccc(NC(=O)Nc3ccc(Cl)c(OC(C)C)c3)c(F)c2)ccn1
inactive: NCI-H23 lung 28.1% | NCI-H226 lung 52.5% | NCI-H322M lung 81.1% | HOP-62 NSCLC 69.3% | HOP-92 NSCLC 60.1% | NCI-H522 lung 25.3% | A549/ATCC NSCLC 44.5% | 786-0 renal 107% | COLO 205 colon 33.5%

COc1cc(OC)cc(-c2n/c(=C\c3c(O)[nH]c4ccc(OC)cc34)cc3c2=Nc2ccccc2-3)c1
inactive: NCI-H23 lung 65.8% | NCI-H226 lung 92.4% | NCI-H322M lung 102% | HOP-62 NSCLC 99.1% | HOP-92 NSCLC 68.6% | NCI-H522 lung 108% | A549/ATCC NSCLC 52.1% | 786-0 renal 75.9% | COLO 205 colon 86.5%

FC(F)(F)c1ccc(-c2cnc(Br)nc2NC2CCCCCC2)cc1
inactive: NCI-H23 lung 33.1% | NCI-H226 lung 53.1% | NCI-H322M lung 78.2% | HOP-62 NSCLC 53.5% | A549/ATCC NSCLC 28.8% | 786-0 renal 54.6% | COLO 205 colon 25.1%
active: HOP-92 NSCLC -21.4% | NCI-H522 lung 7.77%
